This note sets out measurements from PMC7862700, “An all-to-all approach to the identification of sequence-specific readers for epigenetic DNA modifications on cytosine”.

What all share (experiment): DAPPL (digital affinity profiling via proximity ligation, sequencing); 10 mM Tris-HCl pH 7.5, 50 mM NaCl, 1 mM DTT, 4% glycerol, room temperature, 30 min; GST-TFs on glutathione beads, 16-mer random dsDNA library, 0.1% formaldehyde crosslink after washing; high values mean tight binding
The target in experiment [1] is T1, FEV (Homo sapiens, UniProt Q99581 1-238).
T1 sequence: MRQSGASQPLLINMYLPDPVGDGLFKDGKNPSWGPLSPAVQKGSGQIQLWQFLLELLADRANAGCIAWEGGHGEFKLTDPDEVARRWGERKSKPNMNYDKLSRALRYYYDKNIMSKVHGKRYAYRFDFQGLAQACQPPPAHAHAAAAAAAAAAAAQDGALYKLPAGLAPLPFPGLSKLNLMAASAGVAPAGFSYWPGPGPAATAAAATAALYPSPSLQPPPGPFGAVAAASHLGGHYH
Conditions: protein: recombinant; tags: N-terminal GST; dsDNA, one strand shown. A digest of the protocol:
(§1)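 Human transcription factors were made in yeast as GST fusions, captured on glutathione beads and barcoded with DNA. With a tag-only sample included, the pool was incubated with 200 nmole of a random double-stranded 16-mer DNA library in Tris/NaCl/DTT/glycerol buffer at room temperature for 30 min, then crosslinked with 0.1% formaldehyde after washing, ligated by proximity, amplified and sequenced. For binding signal, each hexamer's read frequency for a factor is divided by its frequency for the tag-only sample.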

The target of experiment [2] is ETV5 (Homo sapiens, UniProt P41161 1-510). The settings on record: protein: recombinant; tags: N-terminal GST; dsDNA, one strand shown. In outline:
as §1

The target in experiment [3] is HSF1 (Homo sapiens, UniProt Q00613 1-529). Conditions: protein: recombinant; tags: N-terminal GST; chain copies: 3; dsDNA, one strand shown. In outline: as §1
Experiment [4] addresses T2, SPIC (Homo sapiens, UniProt Q8N5J4 1-248).
T2 sequence: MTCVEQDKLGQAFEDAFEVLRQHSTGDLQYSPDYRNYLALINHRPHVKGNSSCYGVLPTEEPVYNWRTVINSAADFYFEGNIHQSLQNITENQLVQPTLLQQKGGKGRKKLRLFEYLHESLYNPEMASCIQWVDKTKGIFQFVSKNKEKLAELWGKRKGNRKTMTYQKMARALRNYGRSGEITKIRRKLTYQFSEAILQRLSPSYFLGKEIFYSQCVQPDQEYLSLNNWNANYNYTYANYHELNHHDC
Conditions: protein: recombinant; tags: N-terminal GST; dsDNA, one strand shown. A digest of the protocol: as §1

Experiment [5] deals with ELF4 (Homo sapiens, UniProt Q99607 1-663). Conditions: protein: recombinant; tags: N-terminal GST; dsDNA, one strand shown. A digest of the protocol:
as §1

The target in experiment [6] is T3, ELK4 (Homo sapiens, UniProt P28324-2 1-405).
T3 sequence: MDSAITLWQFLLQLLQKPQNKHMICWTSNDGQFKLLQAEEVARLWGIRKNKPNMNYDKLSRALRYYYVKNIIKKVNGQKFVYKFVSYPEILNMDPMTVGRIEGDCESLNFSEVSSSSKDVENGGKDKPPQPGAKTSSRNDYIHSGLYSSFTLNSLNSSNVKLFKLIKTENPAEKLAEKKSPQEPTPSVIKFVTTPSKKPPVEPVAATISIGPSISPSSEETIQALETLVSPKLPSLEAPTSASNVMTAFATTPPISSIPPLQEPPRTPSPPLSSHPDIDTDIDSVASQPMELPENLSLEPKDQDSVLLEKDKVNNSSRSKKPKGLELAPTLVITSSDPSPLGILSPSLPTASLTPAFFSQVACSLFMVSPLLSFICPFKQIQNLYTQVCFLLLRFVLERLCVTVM
The settings on record: protein: recombinant; tags: N-terminal GST; dsDNA, one strand shown. In outline:
as §1

Experiment [7] deals with T4, ETV2 (Homo sapiens, UniProt O00321 1-342).
T4 sequence: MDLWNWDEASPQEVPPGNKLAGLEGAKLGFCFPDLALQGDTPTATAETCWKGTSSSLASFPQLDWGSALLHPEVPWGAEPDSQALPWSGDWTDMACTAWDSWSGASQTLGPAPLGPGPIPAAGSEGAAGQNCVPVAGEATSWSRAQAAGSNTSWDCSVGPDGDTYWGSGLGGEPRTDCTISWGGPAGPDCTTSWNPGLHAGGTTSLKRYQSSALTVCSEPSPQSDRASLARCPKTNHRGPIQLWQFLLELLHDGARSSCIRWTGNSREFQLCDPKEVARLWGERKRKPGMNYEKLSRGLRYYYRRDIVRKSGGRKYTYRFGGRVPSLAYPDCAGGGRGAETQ
The settings on record: protein: recombinant; tags: N-terminal GST; dsDNA, one strand shown. A digest of the protocol: as §1

The target in experiment [8] is T5, ELF3 (Homo sapiens, UniProt P78545 1-371).
T5 sequence: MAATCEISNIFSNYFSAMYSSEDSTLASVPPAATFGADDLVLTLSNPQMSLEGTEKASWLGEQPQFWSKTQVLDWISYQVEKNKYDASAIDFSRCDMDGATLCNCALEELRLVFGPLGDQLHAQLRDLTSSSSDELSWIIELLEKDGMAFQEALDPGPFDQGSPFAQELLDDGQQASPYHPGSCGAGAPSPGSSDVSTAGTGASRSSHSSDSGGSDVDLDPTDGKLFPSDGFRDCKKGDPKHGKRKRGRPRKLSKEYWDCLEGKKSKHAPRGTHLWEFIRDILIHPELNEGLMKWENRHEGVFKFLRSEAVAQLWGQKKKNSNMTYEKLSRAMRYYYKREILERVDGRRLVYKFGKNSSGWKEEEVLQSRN
The settings on record: protein: recombinant; tags: N-terminal GST; dsDNA, one strand shown. In outline: as §1

The target in experiment [9] is CRX (Homo sapiens, UniProt O43186 1-299). The settings on record: protein: recombinant; tags: N-terminal GST; dsDNA, one strand shown. In outline: as §1
Experiment [10] has as its target ETV1 (Homo sapiens, UniProt P50549 1-477). The settings on record: protein: recombinant; tags: N-terminal GST; dsDNA, one strand shown. In outline:
as §1

For experiment [11], the target named is T6, ERF (Homo sapiens, UniProt P50548 1-548).
T6 sequence: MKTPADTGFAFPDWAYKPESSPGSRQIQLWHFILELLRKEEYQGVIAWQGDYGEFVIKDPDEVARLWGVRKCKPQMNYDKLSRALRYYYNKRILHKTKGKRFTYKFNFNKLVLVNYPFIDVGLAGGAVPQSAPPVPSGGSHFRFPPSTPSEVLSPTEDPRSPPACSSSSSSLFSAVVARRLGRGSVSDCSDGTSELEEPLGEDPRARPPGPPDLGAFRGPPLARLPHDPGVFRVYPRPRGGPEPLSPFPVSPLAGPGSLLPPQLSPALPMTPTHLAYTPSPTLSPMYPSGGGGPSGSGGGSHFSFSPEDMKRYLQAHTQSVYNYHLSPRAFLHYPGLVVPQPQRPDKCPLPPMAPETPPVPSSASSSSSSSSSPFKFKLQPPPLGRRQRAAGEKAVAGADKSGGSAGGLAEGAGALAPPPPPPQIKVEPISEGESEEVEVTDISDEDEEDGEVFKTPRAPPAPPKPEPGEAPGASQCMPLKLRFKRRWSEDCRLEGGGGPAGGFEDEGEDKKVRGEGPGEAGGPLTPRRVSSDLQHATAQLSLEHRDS
The settings on record: protein: recombinant; tags: N-terminal GST; dsDNA, one strand shown. In outline:
as §1

For experiment [12], the target named is T7, ETV3L (Homo sapiens, UniProt Q6ZN32 1-361).
T7 sequence: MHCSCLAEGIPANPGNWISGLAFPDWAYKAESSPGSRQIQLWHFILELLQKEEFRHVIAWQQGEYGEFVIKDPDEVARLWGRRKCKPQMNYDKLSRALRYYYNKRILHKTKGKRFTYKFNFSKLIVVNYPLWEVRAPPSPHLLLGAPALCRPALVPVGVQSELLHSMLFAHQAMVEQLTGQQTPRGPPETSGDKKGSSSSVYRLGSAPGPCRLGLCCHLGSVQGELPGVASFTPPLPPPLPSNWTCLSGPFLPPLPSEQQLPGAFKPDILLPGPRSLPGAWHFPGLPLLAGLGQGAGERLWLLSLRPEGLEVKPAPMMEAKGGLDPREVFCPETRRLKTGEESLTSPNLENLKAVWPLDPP
Conditions: protein: recombinant; tags: N-terminal GST; dsDNA, one strand shown. A digest of the protocol:
as §1

Experiment [13] has as its target T8, ETS2 (Homo sapiens, UniProt P15036 1-469).
T8 sequence: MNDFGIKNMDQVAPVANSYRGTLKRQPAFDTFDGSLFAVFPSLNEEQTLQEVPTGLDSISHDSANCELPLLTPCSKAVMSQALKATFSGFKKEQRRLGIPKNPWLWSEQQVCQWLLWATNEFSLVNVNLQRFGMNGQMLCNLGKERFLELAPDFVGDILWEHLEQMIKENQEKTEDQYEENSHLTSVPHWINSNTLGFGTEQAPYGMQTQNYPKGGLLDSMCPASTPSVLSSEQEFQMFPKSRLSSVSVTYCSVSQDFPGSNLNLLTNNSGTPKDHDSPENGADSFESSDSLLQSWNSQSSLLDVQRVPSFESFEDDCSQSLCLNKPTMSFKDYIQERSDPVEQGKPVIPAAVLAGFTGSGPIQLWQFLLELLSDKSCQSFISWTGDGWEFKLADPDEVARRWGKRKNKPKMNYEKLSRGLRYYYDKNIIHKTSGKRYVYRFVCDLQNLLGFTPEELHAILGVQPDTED
Conditions: protein: recombinant; tags: N-terminal GST; dsDNA, one strand shown. In outline: as §1

The target in experiment [14] is T9, SPDEF (Homo sapiens, UniProt O95238 1-335).
T9 sequence: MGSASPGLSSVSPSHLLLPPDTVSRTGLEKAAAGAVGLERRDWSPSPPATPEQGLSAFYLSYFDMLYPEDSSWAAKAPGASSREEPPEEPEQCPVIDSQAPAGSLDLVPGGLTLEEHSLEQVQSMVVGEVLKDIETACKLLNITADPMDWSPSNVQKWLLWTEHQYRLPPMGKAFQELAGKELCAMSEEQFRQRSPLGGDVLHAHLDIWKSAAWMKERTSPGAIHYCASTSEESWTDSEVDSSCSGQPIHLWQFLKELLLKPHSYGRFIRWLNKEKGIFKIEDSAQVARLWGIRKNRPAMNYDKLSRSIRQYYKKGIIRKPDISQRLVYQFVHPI
Conditions: protein: recombinant; tags: N-terminal GST; dsDNA, one strand shown. In outline: as §1

Experiment [15] has as its target T10, ETV7 (Homo sapiens, UniProt Q9Y603 1-341).
T10 sequence: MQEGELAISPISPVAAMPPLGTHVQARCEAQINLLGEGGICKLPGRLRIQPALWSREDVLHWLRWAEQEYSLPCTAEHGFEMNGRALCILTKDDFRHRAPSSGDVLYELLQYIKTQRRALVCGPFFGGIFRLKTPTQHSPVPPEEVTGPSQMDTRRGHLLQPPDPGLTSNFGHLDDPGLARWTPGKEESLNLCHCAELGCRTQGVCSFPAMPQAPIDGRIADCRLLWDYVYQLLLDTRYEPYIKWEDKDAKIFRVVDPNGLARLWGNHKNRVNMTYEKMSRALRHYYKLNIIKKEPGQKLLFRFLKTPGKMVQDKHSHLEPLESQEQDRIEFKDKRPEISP
The settings on record: protein: recombinant; tags: N-terminal GST; dsDNA, one strand shown. A digest of the protocol:
as §1

The target in experiment [16] is T11, ELF5 (Homo sapiens, UniProt Q9UKW6-2 1-255).
T11 sequence: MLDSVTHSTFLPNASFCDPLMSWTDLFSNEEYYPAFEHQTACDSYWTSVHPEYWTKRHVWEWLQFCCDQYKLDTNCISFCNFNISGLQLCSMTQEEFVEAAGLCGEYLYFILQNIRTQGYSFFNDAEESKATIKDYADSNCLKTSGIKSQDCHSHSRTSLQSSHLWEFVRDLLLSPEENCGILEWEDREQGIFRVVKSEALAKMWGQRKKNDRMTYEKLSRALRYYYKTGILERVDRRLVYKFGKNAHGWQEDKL
The settings on record: protein: recombinant; tags: N-terminal GST; dsDNA, one strand shown. A digest of the protocol: as §1

Experiment [17] addresses T12, ETV3 (Homo sapiens, UniProt P41162-2 1-143).
T12 sequence: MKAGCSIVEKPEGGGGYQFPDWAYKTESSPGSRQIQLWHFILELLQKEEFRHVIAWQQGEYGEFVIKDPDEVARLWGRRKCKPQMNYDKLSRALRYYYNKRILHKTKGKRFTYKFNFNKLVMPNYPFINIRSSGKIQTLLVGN
The settings on record: protein: recombinant; tags: N-terminal GST; dsDNA, one strand shown. In outline:
as §1

Experiment [18] concerns the target ETV6 (Homo sapiens, UniProt P41212 1-452). The settings on record: protein: recombinant; tags: N-terminal GST; dsDNA, one strand shown. In outline:
as §1

Sequence of ETV1 (P50549 whole entry): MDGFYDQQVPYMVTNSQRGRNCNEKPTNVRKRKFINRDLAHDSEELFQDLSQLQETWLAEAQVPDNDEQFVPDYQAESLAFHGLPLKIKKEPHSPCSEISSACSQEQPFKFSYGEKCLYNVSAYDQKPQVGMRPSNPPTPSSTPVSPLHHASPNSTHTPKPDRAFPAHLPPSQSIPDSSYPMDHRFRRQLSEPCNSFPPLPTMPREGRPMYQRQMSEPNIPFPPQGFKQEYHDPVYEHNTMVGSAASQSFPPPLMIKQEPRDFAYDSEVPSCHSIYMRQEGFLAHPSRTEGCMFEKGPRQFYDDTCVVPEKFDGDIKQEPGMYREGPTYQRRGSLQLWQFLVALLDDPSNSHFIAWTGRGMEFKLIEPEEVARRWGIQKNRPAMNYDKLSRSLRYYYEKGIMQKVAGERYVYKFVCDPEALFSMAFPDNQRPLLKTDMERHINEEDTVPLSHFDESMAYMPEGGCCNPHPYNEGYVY
Sequence of ETV6 (P41212 whole entry): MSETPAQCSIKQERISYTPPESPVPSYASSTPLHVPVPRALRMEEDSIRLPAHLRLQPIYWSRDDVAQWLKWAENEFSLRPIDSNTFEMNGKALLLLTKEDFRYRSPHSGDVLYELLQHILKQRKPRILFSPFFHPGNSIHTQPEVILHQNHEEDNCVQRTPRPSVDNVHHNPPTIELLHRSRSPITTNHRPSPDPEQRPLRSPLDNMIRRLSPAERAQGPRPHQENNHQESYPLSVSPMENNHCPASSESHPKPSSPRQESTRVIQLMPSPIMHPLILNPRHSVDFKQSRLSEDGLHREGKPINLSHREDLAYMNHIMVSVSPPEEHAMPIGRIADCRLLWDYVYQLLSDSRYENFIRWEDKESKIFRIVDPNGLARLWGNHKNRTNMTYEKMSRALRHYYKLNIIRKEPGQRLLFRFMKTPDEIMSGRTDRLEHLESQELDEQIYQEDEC
Sequence of ELF4 (Q99607 whole entry): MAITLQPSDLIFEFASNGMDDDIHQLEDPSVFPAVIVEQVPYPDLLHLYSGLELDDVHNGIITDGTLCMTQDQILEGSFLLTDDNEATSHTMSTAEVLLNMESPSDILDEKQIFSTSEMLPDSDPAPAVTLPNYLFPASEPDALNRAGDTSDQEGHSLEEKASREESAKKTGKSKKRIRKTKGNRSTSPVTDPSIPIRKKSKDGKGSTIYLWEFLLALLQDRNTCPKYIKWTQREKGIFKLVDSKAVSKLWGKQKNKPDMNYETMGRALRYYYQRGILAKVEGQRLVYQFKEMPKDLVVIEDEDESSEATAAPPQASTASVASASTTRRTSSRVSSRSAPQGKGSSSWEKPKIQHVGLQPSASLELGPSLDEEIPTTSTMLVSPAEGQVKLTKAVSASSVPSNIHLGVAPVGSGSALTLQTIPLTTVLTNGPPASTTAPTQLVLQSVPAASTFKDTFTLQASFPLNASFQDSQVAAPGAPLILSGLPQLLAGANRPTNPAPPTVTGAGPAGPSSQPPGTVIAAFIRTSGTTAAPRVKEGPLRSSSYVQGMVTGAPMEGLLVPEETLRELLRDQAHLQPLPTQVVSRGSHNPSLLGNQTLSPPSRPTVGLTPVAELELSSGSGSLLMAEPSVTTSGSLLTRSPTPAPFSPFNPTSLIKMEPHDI
Sequence of HSF1 (Q00613 whole entry): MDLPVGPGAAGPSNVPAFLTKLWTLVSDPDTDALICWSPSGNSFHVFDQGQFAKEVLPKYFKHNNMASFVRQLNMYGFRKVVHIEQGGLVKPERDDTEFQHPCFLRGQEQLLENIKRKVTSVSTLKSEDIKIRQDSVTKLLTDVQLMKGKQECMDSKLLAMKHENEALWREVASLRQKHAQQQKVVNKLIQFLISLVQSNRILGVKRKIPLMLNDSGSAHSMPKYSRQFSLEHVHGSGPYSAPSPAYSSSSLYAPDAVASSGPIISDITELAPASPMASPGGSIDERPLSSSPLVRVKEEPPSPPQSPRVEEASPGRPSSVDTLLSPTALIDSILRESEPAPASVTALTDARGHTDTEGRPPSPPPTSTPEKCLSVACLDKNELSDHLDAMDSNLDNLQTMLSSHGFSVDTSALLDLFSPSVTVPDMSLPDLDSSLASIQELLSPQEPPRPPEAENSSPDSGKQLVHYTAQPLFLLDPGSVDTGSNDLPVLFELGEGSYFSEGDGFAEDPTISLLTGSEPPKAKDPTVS
Sequence of CRX (O43186 whole entry): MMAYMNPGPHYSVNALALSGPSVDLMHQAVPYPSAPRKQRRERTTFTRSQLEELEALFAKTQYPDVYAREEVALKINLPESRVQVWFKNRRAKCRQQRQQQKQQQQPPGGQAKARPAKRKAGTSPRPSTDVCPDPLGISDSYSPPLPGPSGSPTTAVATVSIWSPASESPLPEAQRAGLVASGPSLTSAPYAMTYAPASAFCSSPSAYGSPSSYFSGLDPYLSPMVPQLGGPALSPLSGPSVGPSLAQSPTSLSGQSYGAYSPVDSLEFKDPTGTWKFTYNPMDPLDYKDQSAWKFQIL
Sequence of ETV5 (P41161 whole entry): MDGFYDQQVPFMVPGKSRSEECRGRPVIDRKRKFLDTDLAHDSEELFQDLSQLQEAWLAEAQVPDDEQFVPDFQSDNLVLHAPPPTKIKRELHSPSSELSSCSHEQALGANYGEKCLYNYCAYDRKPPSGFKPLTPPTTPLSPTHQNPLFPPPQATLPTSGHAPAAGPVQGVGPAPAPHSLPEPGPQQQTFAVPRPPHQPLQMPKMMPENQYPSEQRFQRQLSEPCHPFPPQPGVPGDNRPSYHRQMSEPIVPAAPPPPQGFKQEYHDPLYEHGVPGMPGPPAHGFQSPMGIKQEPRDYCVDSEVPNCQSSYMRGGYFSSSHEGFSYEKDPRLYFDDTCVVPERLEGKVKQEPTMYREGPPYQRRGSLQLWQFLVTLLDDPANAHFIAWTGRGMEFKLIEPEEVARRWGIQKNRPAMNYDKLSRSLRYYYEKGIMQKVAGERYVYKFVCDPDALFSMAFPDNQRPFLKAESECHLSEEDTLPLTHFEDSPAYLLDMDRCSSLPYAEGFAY

As to AACTCT, the binding signal is 1.31 fold enrichment (6-mer frequency, TF over GST control) in experiment [1]; 1.36 fold enrichment (6-mer frequency, TF over GST control) in experiment [2]; 1.4 fold enrichment (6-mer frequency, TF over GST control) in [3]; 1.6 fold enrichment (6-mer frequency, TF over GST control) in experiment [4]; 1.36 fold enrichment (6-mer frequency, TF over GST control) in experiment [5]; 1.24 fold enrichment (6-mer frequency, TF over GST control) in experiment [6]. The binding signal in experiment [7] is 1.24 fold enrichment (6-mer frequency, TF over GST control); in experiment [8], 1.44 fold enrichment (6-mer frequency, TF over GST control); in experiment [9], 1.37 fold enrichment (6-mer frequency, TF over GST control); in experiment [10] it was 1.36 fold enrichment (6-mer frequency, TF over GST control); in experiment [11] it was 1.33 fold enrichment (6-mer frequency, TF over GST control); in [12], 1.27 fold enrichment (6-mer frequency, TF over GST control). Also, the binding signal in experiment [13] is 1.32 fold enrichment (6-mer frequency, TF over GST control); in [14], 1.35 fold enrichment (6-mer frequency, TF over GST control); in experiment [15], 1.24 fold enrichment (6-mer frequency, TF over GST control); in [16] it was 1.35 fold enrichment (6-mer frequency, TF over GST control); in [17] it was 1.34 fold enrichment (6-mer frequency, TF over GST control); in experiment [18], 1.33 fold enrichment (6-mer frequency, TF over GST control).
